± gives the standard deviation of the averaged measurements.
Tested on: Serratia marcescens K904 PosmB-luxCDABE reporter (pMQ747)
Assay: PosmB-lux reporter fold induction (RLU/OD600 relative to no-compound control), highest over Biolog concentrations; higher = stronger reporter activation
Settings: Biolog plate: PM13; well positions: B9-12; ΔrcsB mutant CMS5177; 4 h
Method: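 Serratia marcescens K904 (wild type) or its isogenic ΔrcsB mutant, carrying the Rcs-dependent PosmB-luxCDABE reporter plasmid pMQ747, was grown in LB at OD600 0.1 in Biolog Phenotype MicroArray plates PM11-20 for 4 h at 30-32°C. Each compound is present at 3-4 proprietary concentrations (not stated); per the Fig. S1 legend the value given is the highest fold over those wells. Three independent trials.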

Compound	PosmB-lux reporter fold induction
CCn1cc(C(=O)O)c(=O)c2cc3c(cc21)OCO3 [Oxolinic acid]	4.3 ± 0.48

Same assay, conditions: Biolog plate: PM15; well positions: H1-4; ΔrcsB mutant CMS5177; 4 h

Compound	PosmB-lux reporter fold induction
O=[N+]([O-])c1ncc[nH]1 [2-Nitroimidazole]	1.51 ± 0.7

— the supplement of paper PMC9942566
